This is an account of results in PubChem BioAssay (NCI).

About 83,000 compounds went through this panel and 20% of them were active in at least one assay; those are over-represented in the sample as a whole.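 Single-concentration screen, 48 h exposure, 96-well plates. Endpoint: percent growth. Below 10 = active.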 Active and inactive are the calls of the source.

The subject of this assay is EKVX NSCLC. The experiment in a line: NCI-60 one-dose screen, 48 h (100 = growth as untreated, 0 = no growth, -100 = all killed). Conditions: 10 µM. The method, then: Growth inhibition of the EKVX human Non-Small Cell Lung tumor cell line is measured as a screen for anti-cancer activity. Cells are grown in 96 well plates and exposed to the test compound for 48 hours. Compounds are tested at a single concentration, which is 10^-5 M for most compounds. The reported endpoint is percent growth (GI% or GIPRCNT), where numbers from 0 - 100% represent growth inhibition, and numbers from -100% - 0 represent cell death. For example, a value of 40 represents 60% growth inhibition. A value of 0 means no net growth occurred over the course of the experiment. A value of -40 indicates 40% of cells at the beginning of the experiment died by the end of the experiment. A value of -100 means all cells are dead at the end of the experiment.
NCI-60 Human Tumor Cell Lines Screen was performed using the standard one-dose NCI protocol, which is described in more detail at https://dtp.cancer.gov/discovery_development/nci-60/default.htm.
Compounds with GIPRCNT values below 10 were considered active. Activity score was based on GIPRCNT using the following formula: […]
Score is 0 for GIPRCNT values of 100 or above, 50 for GIPRCNT values of 0, and 100 for GIPRCNT values of -100.
Consider `O=C(c1ccccc1)c1ccc2nc(-c3ccccc3Br)[nH]c2c1`, for which the growth was -76.8% (active).

`Cc1ccc2sc3c(c2c1)Oc1nc[nH]c(=O)c1C3c1cccc(F)c1` (stereo not given): the growth is 87.9% (inactive).

Turning to `CC1[C@H]2[C@H](C[C@H]3[C@@H]4CC=C5c6sc(Nc7cccc(Cl)n7)nc6CC[C@]5(C)[C@H]4CC[C@@]32C)O[C@]12CC[C@@H](C)CO2` (stereo not given in full), the growth is 83.8% (inactive).

On to `Cc1ccc(S(=O)(=O)N2CCN(S(=O)(=O)c3oc(-c4ccccc4)nc3C#N)CC2)cc1`, for which the growth is 81.7% (inactive).

Take `Cc1ccc(COc2ccc(NC(=O)Nc3ccc(Cl)c(C(F)(F)F)c3)cc2)cc1`: the growth is 63.1% (inactive).

`COc1ccc(NCc2cn(-c3ccc(C(=O)O)cc3)nc2-c2ccc(F)cc2)cc1C(F)(F)F`: the growth is 45.5% (inactive).

As for `COc1ccc(C2c3sc4ccc(C)cc4c3Oc3nc[nH]c(=O)c32)cc1` (stereo not given), the growth is 92.7% (inactive).

Turning to `O=C(c1ccc(Cl)cc1)C(c1c[nH]c2ccccc12)c1c[nH]c2ccccc12`, the growth is -69% (active).

In the case of `COc1ccc(C2OC[C@@]3(C)C4CC[C@]5(C)C(CC=C6C7CC(C)(C)CC[C@]7(C(=O)O)CC[C@]65C)[C@@]4(C)C[C@@H](O)[C@@H]3O2)cc1` (stereo not given in full), the growth was 52.9% (inactive).

As for `COc1ccc(Cn2cc(C#N)c(N)c2C(C)=O)c(OC)c1`, the growth is 98.6% (inactive).

As to `O=C(c1ccc(F)cc1)C(c1c[nH]c2ccccc12)c1c[nH]c2ccccc12`, the growth is 88.5% (inactive).

Take `O=C(Nc1ccc(OCc2ccc(F)cc2)cc1)Nc1ccc(Cl)c(C(F)(F)F)c1`: the growth was 8.3% (active).

As for `COc1cccc(C(=O)CSc2nc(-c3ccc(OCc4ccccc4)c(OC)c3)c(C#N)c(=O)[nH]2)c1`, the growth was 97.1% (inactive).

In the case of `COc1cccc(O)c1/C=C1\SCc2cc3c(OC)cccc3[o+]c21`, the growth was 105% (inactive).

As to `Cn1cc(-c2nnc(N)nc2-c2c[nH]c3ccc(F)cc23)c2cc(Br)cnc21`, the growth is 94% (inactive).

On to `C#CCOc1cc(N(CC)CC)ccc1C(C(=O)NC(C)(C)C)N(C(=O)C1CCc2cc(F)ccc2O1)c1ccc(F)cc1F` (stereo not given), for which the growth is 47.6% (inactive).

As to `COc1cc2oc(-c3cccc(C(=O)Nc4ccc(Cl)cc4)c3)cc(=O)c2c(OCCN)c1OC`, the growth is -84.6% (active).

`Cc1cc(N=C2NC(=O)S/C2=C\c2ccc(F)cc2)n[nH]1`: the growth is 15.2% (inactive).

Regarding `CC1(C)CC[C@]2(C(=O)O)CC[C@]3(C)C(=CCC4[C@@]5(C)C[C@@H](O)[C@@H]6OC(c7cccc(F)c7)OC[C@@]6(C)C5CC[C@]43C)C2C1` (stereo not given in full), the growth was 19.2% (inactive).

In the case of `Cn1cc(-c2nc(N)nnc2-c2c[nH]c3ccccc23)c2cc(Br)cnc21`, the growth is 29.8% (inactive).

As for `Cn1cc(-c2nnc(N)nc2-c2c[nH]c3ccccc23)c2cc(Br)cnc21`, the growth is 46.6% (inactive).

For the molecule `O=[N+]([O-])c1cccc(-c2nnc3c(/C=C/c4ccccc4O)nc4ccccc4n23)c1`, the growth is 54.2% (inactive).

For `O=C1S/C(=C\c2ccc([N+](=O)[O-])cc2)C(=O)N1CCN1CCCCC1`, the growth is 104% (inactive).

For `Cn1cc(-c2cc3nc(-c4c[nH]c5ccccc45)cc(N)n3n2)c2cc(Cl)ccc21`, the growth was -90% (active).

Take `CC1(C)CC(=O)C2=C(C1)N(Cc1ccc(C(=O)O)cc1)C1=C(C(=O)CC(C)(C)C1)C2c1ccc(Cl)cc1`: the growth is 97.5% (inactive).

For `COc1cc(C2CC(c3ccc(Oc4ccc(Cl)cc4)cc3)=NN2c2nc(-c3ccc(Cl)cc3)c(C#N)c(N3CCOCC3)n2)cc(OC)c1OC` (stereo not given), the growth is 94.5% (inactive).

As for `C#C[C@]1(O)CC[C@H]2[C@@H]3CC=C4c5sc(Nc6cc(C)cc(C)n6)nc5CC[C@]4(C)[C@H]3CC[C@@]21C`, the growth was -14% (active).

On to `COC(=O)CNC(=O)COc1c(OC)c(OC)cc2oc(-c3cccc(C(=O)Nc4ccc(Cl)cc4)c3)cc(=O)c12`, for which the growth is 64.1% (inactive).

Regarding `COc1ccc(Cc2nn(CC(=O)N/N=C/c3ccc([N+](=O)[O-])cc3)c(=O)c3c(C)noc23)cc1`, the growth was 86.6% (inactive).

In the case of `Nc1nnc(-c2c[nH]c3ncc(Br)cc23)c(-c2c[nH]c3ccc(Br)cc23)n1`, the growth is 46.2% (inactive).

For `O=C(Nc1ccc(Oc2ncnc3scc(Nc4n[nH]c(=S)s4)c23)cc1)C1(C(=O)Nc2cccc(C(F)(F)F)c2)CC1`, the growth is 97.1% (inactive).

Take `COc1ccc(Cc2nn(CC(=O)N/N=C/c3ccc(Br)cc3)c(=O)c3c(C)noc23)cc1`: the growth is 55.1% (inactive).

For `COc1ccc(C2c3sc4ccc(C)cc4c3Oc3nc(N)nc(N)c32)cc1` (stereo not given), the growth is 76.4% (inactive).

`Cc1cc(N=C2NC(=O)/C(=C/c3cc(C(C)(C)C)c(O)c(C(C)(C)C)c3)S2)n[nH]1`: the growth is 2.77% (active).

Consider `O=C(CC(=O)Nc1ccc(Oc2ncnc3scc(Nc4n[nH]c(=S)s4)c23)cc1)Nc1ccc(Br)cc1`, for which the growth is 101% (inactive).

As to `C#C[C@]1(O)CC[C@H]2[C@@H]3CC=C4c5sc(Nc6ccc(C(F)(F)F)cn6)nc5CC[C@]4(C)[C@H]3CC[C@@]21C`, the growth was -3.2% (active).

Take `COc1ccc(C(=O)COc2ccc(NC(=O)Nc3ccc(Cl)c(C(F)(F)F)c3)cc2)cc1`: the growth was 10.3% (inactive).

Regarding `COc1ccc2[nH]cc(-c3nc(N)nnc3-c3cn(C)c4ncc(Br)cc34)c2c1`, the growth is 35.1% (inactive).

With `CCOC(=O)c1ccc(NC(=O)CSC(CC(=O)c2sc(Nc3ccccn3)nc2C)c2ccccc2F)cc1` (stereo not given), the growth was 20.2% (inactive).

Turning to `O=C(CC(=O)Nc1ccc(Oc2ncnc3scc(Nc4n[nH]c(=S)s4)c23)cc1)Nc1ccc(Cl)cc1`, the growth is 75.6% (inactive).
